Bioassay records deposited in PubChem by National Center for Advancing Translational Sciences (NCATS).
The full list was thinned out, with hits kept by preference.
TbPYK inhibitor = inhibitors of Trypanosoma brucei pyruvate kinase. TbPYK enzyme, Kinase-Glo Plus ATP luminescence, 45 min. Potency, µM (top dose mostly 76.8 µM), for inactives: at the highest dose activity, negative = inhibition, actives largely listed as inhibitors. actives 0.12% (n = 410,000). Q57TT1; also: potency is read from the fitted curve at half-maximal effect; % is scaled to controls: 0 for no effect and ±100 for the full control effect; nearly all actives have a fitted effect of over 50% in size
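Screened from lowest to highest concentration, compounds were pinned into TbPYK/substrate mixtures, and ADP (130 uM final) was added. Plates sat at room temperature for 45 min prior to Kinase-Glo Plus detection by luminescence.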
CHX counter = counter-screen hit for Shiga toxin inhibitors, cycloheximide. cell reporter, cycloheximide protein synthesis inhibition counterscreen. max response, %. actives 12% (n = 300,000); in the data active = max response mostly above about 13%, no sharp cut-off; inactive = mostly below about 14%; also: read at 38.3 µM for the half of the compounds with a filed dose; 0% is about no effect
LmPK inh = LmPK (Leishmania mexicana) enzyme inhibition. Q27686. purified LmPK, Kinase-Glo ATP luminescence, 1 h. Potency, µM (top dose mostly 57.5 µM), without a hit: top-dose activity change, negative = inhibition, usual class: inhibitors. actives 0.37% (n = 290,000); also: potency is read from the fitted curve at half-maximal effect; % is scaled to controls: 0 for no effect and ±100 for the full control effect
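Screened at intermediate enzyme activity to detect both inhibitors and activators: LmPK at 0.1 nM, with a 0.5 nM enzyme column as activation reference. PEP 0.5 mM, ADP 0.1 mM; ATP detected by luminescence after 1 h.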
FBPA Giardia inh = inhibitors of Giardia lamblia fructose-1,6-bisphosphate aldolase; A8B2U2; purified Giardia FBPA; Potency, µM (doses to about 59.6 µM), without a hit: top-dose activity, negative = inhibition, most hits filed as inhibitors; actives 0.71% (n = 290,000); AID 2451; also: potency is read from the fitted curve at half-maximal effect; % is scaled to controls: 0 for no effect and ±100 for the full control effect; nearly all actives have a fitted effect of over 55% in size
Target sequence (A8B2U2 whole entry, looked up): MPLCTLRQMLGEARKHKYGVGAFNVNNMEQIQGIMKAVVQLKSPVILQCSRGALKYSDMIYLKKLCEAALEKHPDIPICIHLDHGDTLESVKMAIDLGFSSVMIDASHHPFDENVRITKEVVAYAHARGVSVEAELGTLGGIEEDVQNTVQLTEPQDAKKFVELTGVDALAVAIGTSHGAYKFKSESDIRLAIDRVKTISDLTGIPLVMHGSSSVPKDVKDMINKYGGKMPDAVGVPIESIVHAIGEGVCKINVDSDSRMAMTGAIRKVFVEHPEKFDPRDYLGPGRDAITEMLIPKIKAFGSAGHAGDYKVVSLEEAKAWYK
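Giardia FBPA (40 nM reagent) was preincubated 10 min at RT with compound (up to 57.5 uM final), then substrate plus GAPDH/TPI/NAD/arsenate coupling system with diaphorase/resazurin was added; resorufin fluorescence (525/598 nm) was read after 20 min.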
Sm TGR inh = inhibitors of Schistosoma mansoni thioredoxin glutathione reductase. actives 3% (n = 360,000). Potency, µM (titrated, usually from 114 µM), inactives show at the top dose activity change, negative = inhibition, hits mostly inhibitors. purified TGR, DTNB reduction, TNB absorbance 405 nm. AID 485364. Q962Y6; also: potency is read from the fitted curve at half-maximal effect; % is scaled to controls: 0 for no effect and ±100 for the full control effect; nearly all actives have a fitted effect of over 60% in size
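TGR 20 nM + NADPH 100 uM (dispensed conc.), cpd preinc 15 min RT; start with NADPH (500 uM addition) then DTNB (15 mM addition). Kinetic TNB absorbance, 405 nm filter. Four-parameter Hill fit across titration.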
Shiga inhibitor = blocks Shiga toxin action in Vero cells | Vero cells, Shiga toxin protein synthesis inhibition reporter | inhibition, % at 38.7 µM | actives 9.2% (n = 290,000); in the data active = inhibition mostly above about 28%, no sharp cut-off; inactive = mostly below about 43%; also: 0% is about no effect
* hit, by the source's call. Unless noted, calls follow the shape of the dose curve; as a rule, active = well fitted curve in the direction sought with a large enough effect; inconclusive = small, poorly fitted or top-dose-only effect, or another doubt; inactive = no such curve, though single readings can be large; an effect the other way counts as inactive or inconclusive.

CCOc1ccc2nc(N3CCCC(C(=O)NCc4ccccc4Cl)C3)sc2c1 (centres undefined) was read as TbPYK inhibitor 0.9% and Sm TGR inh 24.7%.
CC(C)c1onc(C(=O)NCc2ccccn2)c1[N+](=O)[O-] was read as TbPYK inhibitor 1.2%, CHX counter 10.1, LmPK inh -2.3%, FBPA Giardia inh 1.5%, Sm TGR inh inconclusive and Shiga inhibitor -3.5.
`Cc1ccnc(Nc2nc(-c3ccccc3)cs2)c1` gave TbPYK inhibitor -3.0%, CHX counter 55.3*, LmPK inh -7.8%, FBPA Giardia inh 5.7%, Sm TGR inh inconclusive and Shiga inhibitor 89.5*.
`Cc1ccc(CNC(=O)C2(C)CCN2C(=O)Cc2ccc(-c3ccccc3)cc2)cc1` (centres undefined) gave TbPYK inhibitor -2.1%.
`COC(=O)N/N=C/c1cc(N=Nc2ccccc2)ccc1O` gave TbPYK inhibitor -5.5%, CHX counter 24.8*, LmPK inh 4.1%, FBPA Giardia inh 0.2%, Sm TGR inh 11.5% and Shiga inhibitor 47.4.
For O=C(CN1N=C(c2ccc(Cl)cc2)CCC1=O)NCc1ccc(F)cc1 the results were TbPYK inhibitor 1.9% and Sm TGR inh 6.7%.
For COc1ccccc1Nc1nc2ccccc2[nH]1 the results were TbPYK inhibitor -10.6%, CHX counter 28.6*, LmPK inh -13.4%, FBPA Giardia inh inconclusive, Sm TGR inh 0.0% and Shiga inhibitor 90.9*.
COc1ccc(C(=O)Nc2cc(-c3nc4ccccc4s3)ccc2OC)cc1 was read as TbPYK inhibitor -7.8% and Sm TGR inh 2.9%.
For N#CCCN/N=C(\Cc1nc2ccccc2[nH]1)c1ccccc1 the results were TbPYK inhibitor -4.0%, CHX counter 18.9, LmPK inh 10.6%, FBPA Giardia inh -24.3%, Sm TGR inh 6.8% and Shiga inhibitor 39.2.
For CCOc1ccc(S(=O)(=O)N2CCC(C(=O)NCC3CCCO3)CC2)cc1Cl (centres undefined) the results were TbPYK inhibitor -4.3%, CHX counter -1.3, LmPK inh -2.4%, FBPA Giardia inh 5.8%, Sm TGR inh -11.9% and Shiga inhibitor -18.0.
`CCOC(=O)C1(Cc2cccc(Cl)c2)CCCN(C(=O)c2cn[nH]c2)C1` (centres undefined) gave TbPYK inhibitor -10.9%, CHX counter -1.7, LmPK inh 3.1%, FBPA Giardia inh 3.5%, Sm TGR inh 2.7% and Shiga inhibitor 1.4.
`Cc1cccn2c(=O)c(C(=O)NCCc3ccc(S(N)(=O)=O)cc3)c(O)nc12` gave TbPYK inhibitor -6.0% and Sm TGR inh 0.3%.
`Cc1cc(C)c2nc3nc(C)c(C)cc3c(N)c2c1` gave TbPYK inhibitor 0.0%, CHX counter 20.2, LmPK inh -0.3%, FBPA Giardia inh -8.1% and Shiga inhibitor 69.7*.
`Cc1ccc(N2CCN(C(=O)c3c(C)oc4nc(C)nc(N5CCCC5)c34)CC2)c(C)c1` gave TbPYK inhibitor 3.8% and Sm TGR inh 27.8%.
O=C(Nc1nc2c(F)cc(F)cc2s1)c1ccc(S(=O)(=O)N2CCc3ccccc32)cc1 was read as TbPYK inhibitor 2.7% and Sm TGR inh -2.0%.
`CCCOC(=O)c1ccc(NC(=O)c2ccccc2[N+](=O)[O-])cc1` gave TbPYK inhibitor 1.3%, CHX counter 37.7*, LmPK inh 1.0%, FBPA Giardia inh -17.2%, Sm TGR inh -0.2% and Shiga inhibitor 91.4*.
Screening O=C(Nc1ccccc1-c1ccccc1)C1CCC1 returned TbPYK inhibitor 3.4%, CHX counter 26.3*, LmPK inh -1.7%, FBPA Giardia inh 5.3%, Sm TGR inh inconclusive and Shiga inhibitor 53.4.
O=C(c1ccc2c(c1)OCO2)N1CCN(c2ccccc2F)CC1 was read as TbPYK inhibitor 2.2%, CHX counter 22.0*, LmPK inh 6.5%, FBPA Giardia inh 7.0%, Sm TGR inh -19.5% and Shiga inhibitor 28.9.
For Cc1ccc(C(=O)Nc2ccc(CN3CCS(=O)(=O)CC3)cc2)cc1C the results were TbPYK inhibitor -7.3%, CHX counter 36.2*, LmPK inh 1.6%, FBPA Giardia inh 0.4%, Sm TGR inh 29.1% and Shiga inhibitor 73.4*.
`COc1cccc(NC(=S)N/N=C2/CCCCc3ccccc32)c1` gave TbPYK inhibitor -2.6%, CHX counter 41.6*, LmPK inh 8.0%, FBPA Giardia inh -2.7%, Sm TGR inh 0.4% and Shiga inhibitor 55.4*.
O=C(Nc1nnc(SCc2ccc(F)cc2)s1)c1cnccn1 was read as TbPYK inhibitor -7.1%, CHX counter 13.6, LmPK inh -1.0%, FBPA Giardia inh 2.7%, Sm TGR inh -0.7% and Shiga inhibitor -6.2.
For Cc1ccc(Cl)cc1NC(=O)c1cnn2c(C(F)F)cc(-c3ccccc3)nc12 the results were TbPYK inhibitor 4.4% and Sm TGR inh 8.5%.
For Cc1nc(Nc2ccc3c(c2)OCO3)c2oc3ccccc3c2n1 the results were TbPYK inhibitor 2.5%, CHX counter 38.5*, LmPK inh 1.6%, FBPA Giardia inh -12.6%, Sm TGR inh -6.3% and Shiga inhibitor 45.6*.
For CC(=O)NC1C(O)O[C@H](C(=O)O)[C@@H](O)[C@@H]1O (some centres undefined) the results were CHX counter 13.6, FBPA Giardia inh 5.6% and Shiga inhibitor -5.4.
Cc1ccc(Cl)cc1N1CCN(C(=O)CCCCCn2c(=O)[nH]c3ccccc3c2=O)CC1 was read as TbPYK inhibitor 0.4% and Sm TGR inh -5.3%.
COc1ccc(C(=O)Nc2ccc3cn[nH]c3c2)c(OC)c1 was read as TbPYK inhibitor 2.8%, CHX counter 62.9*, LmPK inh -0.9%, FBPA Giardia inh -9.8%, Sm TGR inh 8.0% and Shiga inhibitor 123.3*.
Screening O=P(O)(O)C(O)(Cn1ccnc1)P(=O)(O)O returned TbPYK inhibitor 0.4%, CHX counter -2.6, FBPA Giardia inh 0.7% and Shiga inhibitor -3.9.
O=C(c1ccco1)N(Cc1cccs1)c1ccc(F)cc1 was read as TbPYK inhibitor 4.6% and Sm TGR inh 12.7%.
Cc1noc(NS(=O)(=O)c2ccc(N/C=C/C(=O)c3cccnc3)cc2)c1C was read as TbPYK inhibitor -1.6%, CHX counter 15.8*, LmPK inh -3.8%, FBPA Giardia inh 3.1%, Sm TGR inh -25.7% and Shiga inhibitor 43.0*.
For CCOC(=O)/C=C(\C)Sc1cc(O)c2ccccc2c1O the results were TbPYK inhibitor 7.08µM*, CHX counter 30.6*, LmPK inh 10µM*, FBPA Giardia inh 7.06µM*, Sm TGR inh 0.794µM* and Shiga inhibitor 58.5*.
CCOc1ccc(CCNC(=O)CCCc2nnc3n(C)c(=O)c4sccc4n23)cc1OCC was read as TbPYK inhibitor 2.0% and Sm TGR inh -3.3%.
COc1cccc(/C=N/Nc2ncnc(Cl)c2N)c1O was read as TbPYK inhibitor -7.5%, CHX counter 55.0*, LmPK inh -1.6%, FBPA Giardia inh inconclusive, Sm TGR inh -17.9% and Shiga inhibitor 40.2*.
For Cc1cccc(NCc2cccc3ccccc23)n1 the results were TbPYK inhibitor 3.3%, CHX counter 41.1*, LmPK inh -0.4%, FBPA Giardia inh -0.5%, Sm TGR inh -18.1% and Shiga inhibitor 54.4.
